Our source for the growth values is PubChem BioAssay (NCI).

Structures are written as SMILES. This is part of a sample that, as a whole, favours compounds with a hit. Of some 83,000 tested, about 20% had one in any assay.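 Compound tested at a single concentration for 48 hours in 96-well plates; a percent growth value below 10 was scored as active.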 A number with no mark means an inactive call. Calls of active or inactive are those of the source.

Common to all, as to test: NCI-60 one-dose screen, 48 h (100 = growth as untreated, 0 = no growth, -100 = all killed)
Holding throughout (settings): 10 µM unless noted

For experiment [1], the system named is SK-MEL-2 melanoma.
Experiment [2] deals with EKVX NSCLC.
Experiment [3] relates to SN12C renal.
The test system of experiment [4] is UO-31 renal.
Experiment [5] deals with TK-10 renal.
Experiment [6] concerns ACHN renal.
Experiment [7] has as its system CAKI-1 renal.
The subject of experiment [8] is A498 renal.
The subject of experiment [9] is CCRF-CEM leukemia.
The test system of experiment [10] is MOLT-4 leukemia.
The subject of experiment [11] is SR leukemia.
For experiment [12], the system named is RPMI-8226 leukemia.
The test system of experiment [13] is OVCAR-8 ovarian.
Experiment [14] has as its system OVCAR-5 ovarian.
Experiment [15] deals with OVCAR-4 ovarian.
For experiment [16], the system named is SK-OV-3 ovarian.
The test system of experiment [17] is IGROV1 ovarian.
Experiment [18] has as its system OVCAR-3 ovarian.
Experiment [19] relates to HS 578T breast.
In experiment [20] the test system is NCI/ADR-RES ovarian.

On to `COc1ccc(C(=O)/C=C/Nc2cc(-c3ccccc3)nn2-c2ccccc2)cc1`, for which the growth in experiment [1] is 101%; in [2], 89.4%; in [3] it was 94.5%; in experiment [4] it was 79.3%; in experiment [5] it was 84.2%; in experiment [6], 99%. Also, the growth in [7] is 94.3%; in experiment [8] it was 78%; in experiment [9], 84.2%; in experiment [10] it was 85.4%; in experiment [11], 99.3%; in experiment [12] it was 94.9%. Also, the growth was 95.9% in experiment [13]; 94.2% in experiment [14]; 98.7% in experiment [15]; 97.6% in experiment [16]; 97.8% in experiment [17]; 109% in experiment [18]. The results for the growth in [19] and in [20] were 107% and 93.2%, respectively.

Regarding `COC(=O)CNC(=O)c1ccc(NC(=O)c2[nH]c(C)c(Cl)c2Cl)c(O[C@H]2CCNC2)c1`, the growth in [1] was 108%; in [2], 102%; in [3], 97.5%; in experiment [4] it was 84.8%; in experiment [5], 104%; in experiment [6] it was 106%. The growth was 94.9% in experiment [7]; 89.9% in [8]; 91.9% in experiment [9]; 93.5% in experiment [10]; 83.7% in experiment [11]; 96.7% in experiment [12]. Further, the growth in experiment [13] is 101%; in experiment [14], 112%; in [15], 110%; in [16], 96.6%; in [17], 111%; in experiment [18] it was 114%. Also, the growth in [19] was 92.8%; in experiment [20], 112%.

For `COC(=O)c1cc(-c2ccc(OC)c(OC)c2)[nH]c1N/N=C/c1c(Cl)cccc1Cl`, the growth is 53.6% in experiment [1]; 39.9% in experiment [2]; 59.1% in experiment [3]; 52.4% in [4]; 57.2% in [5]; 54.4% in experiment [6]. Besides, the growth in [7] was 6.72% (active); in experiment [8], 27.6%; in experiment [9], 19.7%; in [10], 39.4%; in experiment [11], 12.1%; in experiment [12], 24.1%. Further, the growth is 41.1% in [13]; 49.4% in experiment [14]; 69.3% in experiment [15]; 42.2% in experiment [16]; 42.4% in experiment [17]; -19.2% (active) in experiment [18]. In addition, the growth was 14.3% in experiment [19] and 26.8% in experiment [20].

As to `COC(=O)c1cc(-c2cc(OC)c(OC)c(OC)c2)[nH]c1N/N=C/c1c(Cl)cccc1Cl`, the growth in experiment [1] was -21.2% (active); in experiment [2], 64.4%; in [3], 40.6%; in [4], 40.9%; in experiment [5], -47.6% (active); in experiment [6], 10.1%. Further, the growth in [7] was 7.04% (active); in experiment [8] it was -63.6% (active); in experiment [9], 35.6%; in experiment [10], 33.2%; in [11], -17.6% (active); in [12], 18.4%. Further, the growth in experiment [13] was 5.44% (active); in [14], 22.7%; in experiment [15], 5.08% (active); in [16] it was 28.3%; in [17], -54.8% (active); in experiment [18] it was 9.29% (active). The growth is -5.55% (active) in experiment [19] and 6.82% (active) in [20].

Consider `C=C(C)Cn1c(SCC(=O)c2cccs2)nc2sc3c(c2c1=O)CCCC3`, for which the growth in experiment [1] is 92.3%; in [2] it was 77.1%; in [3], 64.5%; in [4], 58.6%; in experiment [5] it was 87.5%; in experiment [6] it was 44.3%. The growth in experiment [7] is 53.8%; in experiment [8] it was 72.1%; in [9], 40%; in experiment [10] it was 41.9%; in [11] it was 44%; in experiment [12] it was 50.7%. Besides, the growth in experiment [13] is 49%; in [14], 71.2%; in [15], 73.4%; in experiment [16], 79.1%; in experiment [17], 55.1%; in [18], 64.5%. Also, the growth in [19] was 65.3%; in [20], 43.9%.

Take `CCOC(=O)c1c(Nc2nc3ccccc3s2)sc2c1CCC(=O)C2`: the growth in experiment [1] was 103%; in experiment [2], 42.8%; in experiment [3] it was 36.8%; in experiment [4], 52.7%; in experiment [5], 29.1%; in [6] it was 29.9%. In addition, the growth in experiment [7] is 42.8%; in experiment [8] it was 59.1%; in experiment [9] it was 16.9%; in experiment [10] it was 20.8%; in [11], 0.365% (active); in [12] it was 12.7%. Also, the growth was 27.2% in experiment [13]; 86.7% in experiment [14]; 8.06% (active) in experiment [15]; 99.5% in experiment [16]; 44.7% in [17]; 49.7% in experiment [18]. Also, the growth in experiment [19] is 41.1%; in experiment [20], 87.3%.
